Results from PubChem BioAssay AID687020 (Broad Institute, 2013).
In all, about 1,400 compounds went through this assay and about 100 (7.1%) were called active. Not all results are given here. Potency and affinity values are given separately. Values without a mark were called inactive. No rule for the calls is given here.

assay: Vero cell toxicity, dose response, cytotoxicity control, plate reader, cherry-pick samples (AID 687020); details: Vero cells toxicity; series mostly up to 19.5 µM; activity change, negative = toxicity: at the top concentration;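 also: compounds incubated with cells for three days before luminescence read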

SMILES	activity change, negative = toxicity [%]
CCCCOc1ccc(C(=O)NCCOc2cccc(OC)c2)cc1	-4.01
Cc1c(Cl)cccc1NC(=O)CNC(=O)C1CC(=O)N(C2CCCC2)C1 (configuration not stated)	-10.4
Cc1noc(C)c1NC(=O)Nc1ccc2c(c1)C(=O)N([C@@H](C)CO)C[C@H](C)[C@@H](CN(C)C(=O)CCCN(C)C)OCCCC[C@@H](C)O2	-1.38
CN(C)CCCNC(=O)OC1CC2CC1[C@H]1CCCCN1C2=O (some centres not stated)	-2.19
CCCNC(=O)OC1CC2CC1[C@H]1CCCCN1C2=O (some centres not stated)	2.02
O=C(NCc1ccccn1)C(=O)NCC1OCCN1S(=O)(=O)c1ccc(Br)cc1 (configuration not stated)	-6.28
COc1ccc(Cl)cc1NC(=O)CN(C)C(=O)C1COc2ccccc2O1 (configuration not stated)	-15.1
Cc1noc(C)c1S(=O)(=O)Nc1ccc2c(c1)C(=O)N([C@@H](C)CO)C[C@@H](C)[C@H](CN(C)C(=O)Nc1ccccc1)OCCCC[C@@H](C)O2	-5.09
Cc1cc(C)n2c(Nc3ccc4c(c3)OCCO4)c(CC(C)C)nc2n1	-21.1
Cc1cc(C)n2c(NC3CCCCC3)c(-c3ccccn3)nc2n1	-7.23
Cc1ccc(S(=O)(=O)N2CCN(C(=O)C(O)c3ccccc3)CC2)cc1 (configuration not stated)	-18.2
COC(=O)C[C@@H]1OC[C@H](Cc2ccccc2)N1S(=O)(=O)c1ccc(C)cc1	-39.2
Cc1ccc(S(=O)(=O)N2CCN(C(=O)COC(=O)Cc3ccc(Cl)cc3)CC2)c(C)c1	-17.2
COc1ccc(C(C(=O)NCc2ccccc2)n2c(-c3ccncc3)nc3ccccc32)cc1 (configuration not stated)	-13
CN(C)c1ccc(CNS(=O)(=O)c2ccc3c(c2)C(C)(C)C(=O)N3C)cc1	-30.9
C[C@H]1CCCCO[C@H](CN(C)S(=O)(=O)c2ccc(Cl)cc2)[C@@H](C)CN([C@@H](C)CO)C(=O)c2cc(NC(=O)Cc3ccccc3)ccc2O1	-3.01
COc1ccccc1CCNS(=O)(=O)CCNC(=O)c1ccc2c(c1)OCO2	-4.31
COc1ccc(OC)c(S(=O)(=O)N2CCN(c3c(C)cccc3C)CC2)c1	-9.78
COc1ccc(-c2cnc3c(NC(C)=O)cc(-c4ccccc4OC)cn23)cc1OC	0.032
COc1ccc(C2=Nn3c(nnc3-c3ccccc3Cl)SC2)cc1OCC1CC1	-15.7
CCCNC(=O)N1C[C@H](O)COC[C@@H]2O[C@@H](CC(=O)N3CCOCC3)CC[C@H]21	-2.31
COc1ccc(C(C)(NC(C)=O)c2nc(-c3cccc(F)c3)cs2)cc1 (configuration not stated)	-2.95
O=C(CCc1nc2ccccc2c(=O)[nH]1)N1CCCc2ccccc21	-7.68
C[C@@H]1CN([C@@H](C)CO)C(=O)c2cc(C#CCc3ccccc3)cnc2O[C@@H]1CN(C)C(=O)C1CCOCC1	2.03

SMILES	activity change, negative = toxicity [%]
c1ccc(-c2csc(-c3ccc(-c4csnn4)cc3)n2)cc1	-16.9
O=C(NCC1CC1)C1(S(=O)(=O)c2ccccc2)CC=CC1	3.88
CCOC(=O)CN1CC23C=CC(O2)C(C(=O)NCCc2ccccc2)C3C1=O (configuration not stated)	-11
CCOC(=O)N1CCN(Cc2nc3cc(NC(=O)CC)ccc3n2CC)CC1	-25.9
COc1cc(NC(C)=O)c2ncccc2c1Br	-17.8
COc1ccc(CN2CCC[C@]3(N[C@H](c4ccc(OC)cc4)[C@@H]4C(=O)N(C)C(=O)[C@@H]43)C2=O)cc1	-3.12
O=C(O)CNC(=O)c1ccc(NS(=O)(=O)c2ccc3ccccc3c2)cc1	-5.7
Cc1cc(Br)ccc1NC(=O)CN(C)C(=O)COc1cccc2c1OC(C)(C)C2	-22.1
O=C1N2CCCCC1(c1ccccc1)CCCC2	-13.6
COCCCN1C(=O)C(CC(=O)NC2CCCCC2)CC(C(=O)N(C(C)C)C(C)C)=C1C (configuration not stated)	-16.2
COc1ccc(N(CC(=O)N2CCN(C)CC2)S(=O)(=O)c2cc(C)ccc2OC)cc1Cl	-25.7
COc1ccc(-c2ccccc2)cc1NC(=O)c1cccs1	-35
O=C(Nc1ccc(S(=O)(=O)NC2=NCCCCC2)cc1)c1cccs1	-6.51
CC(C)NC(=O)N(C)C[C@@H]1Oc2ccc(NC(=O)Cc3cn(C)c4ccccc34)cc2C(=O)N([C@@H](C)CO)C[C@H]1C	9.26
OC(COC(c1ccc(Cl)cc1)c1ccc(Cl)cc1)CN1CCN(c2ccccn2)CC1 (configuration not stated)	-12.4
CCN(CC)c1ccc(/C=N/N2C(=O)c3ccccc3C2=O)c(O)c1	1.43
CCc1ccccc1OCC(=O)NNCC(=O)Nc1cccc(C#N)c1	-25.6
COc1cccc(NC(=O)CCN2C(=O)C3CC=CCC3C2=O)c1 (configuration not stated)	-2.23
CC(=O)N1[C@H](CO)[C@@H](c2ccc(-c3cccc(F)c3)cc2)[C@H]1CNC(=O)C1CC1	1.3
COc1ccc([C@H]2C[C@@H](n3cc(C4CC4)nn3)[C@H](O)CN2Cc2cccs2)cc1	-10.8
COc1ccc(C(=O)N2CCCCC2c2cc(C(=O)NCc3cccnc3)no2)cc1 (configuration not stated)	-22.5
C[C@H](NC(=O)C1CCN(S(=O)(=O)c2ccccc2)CC1)C(=O)NCc1cccnc1	-1.95
CC(C)[C@H](NC(=O)c1cccs1)C(=O)N1CCC[C@H]1C(=O)NCc1ccccc1	1.98
